DAX1 inh-1: NR0B1 (DAX1) inhibition; inhibition, % at 6.75 µM; hit rate 0.99% among 340,000; HEK293 Gal4-DAX1 luciferase reporter, luminescence; P51843;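 active = inhibition above the mean over all tested compounds plus 3 SD, cut at about 4.2% in these data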;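 also: 0% = DAX1-transfected cells with DMSO and 100% = empty-vector control cells with DMSO; inhibition shows as a rise in luminescence from relieved DAX1 repression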
Target sequence (P51843 207-470 limits assumed): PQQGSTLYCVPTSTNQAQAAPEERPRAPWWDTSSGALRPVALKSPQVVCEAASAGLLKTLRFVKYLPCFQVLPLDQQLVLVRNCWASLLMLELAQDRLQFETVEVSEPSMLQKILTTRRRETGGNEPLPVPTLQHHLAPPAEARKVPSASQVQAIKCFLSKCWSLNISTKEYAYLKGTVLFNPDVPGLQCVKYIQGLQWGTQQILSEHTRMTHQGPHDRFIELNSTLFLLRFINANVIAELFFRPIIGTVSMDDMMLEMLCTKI
hcDAF-12 act: H. contortus DAF-12 activation, primary screen | HEK293 hcDAF-12 lit1-tk-luc reporter, luminescence; 0% DMSO, 100% Δ7-dafachronic acid | activation, % at 6.8 µM | hit rate 1.4% among 370,000 | AID 652067;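 active = activation above the mean of all tested compounds plus 3 SD, cut at about 5.5% in these data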;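 also: 100% = response to 3 µM Δ7-dafachronic acid high control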
SMARCA2 activ: activators of SMARCA2 function; MG213 cells, MMTV-luciferase reporter, dexamethasone, overnight; hit rate 1% among 370,000; AID 652017; activation, % at 9.1 µM; in the data active = activation above about 7.8%;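 also: 0% = vehicle wells and 100% = reference activator wells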
DAX1 inh-2: inhibitors of DAX1 repression of SF-1 activated StAR promoter; HEK293T StAR-luciferase reporter, SF-1/DAX-1 repression relief; inhibition, % at 6.8 µM; hit rate 1.1% among 370,000; AID 652010;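 active = inhibition above the mean over all tested compounds plus 3 SD, cut at about 3.6% in these data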;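 also: 0% = DAX-1 cells with DMSO and 100% = cells lacking DAX-1 with DMSO; higher inhibition means more luminescence from relief of DAX-1 repression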
ssDAF-12 act: activators of S. stercoralis DAF-12 nuclear receptor; HEK293 ssDAF-12/GRIP1 lit1-tk-luc reporter, luminescence; % of 3 µM dafachronic acid response; hit rate 1% among 370,000; AID 652126; activation, % at 6.8 µM;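 active = activation above the mean over all tested compounds plus 3 SD, cut at about 0.9% in these data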;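 also: 0% = DMSO-only wells and 100% = 3 µM delta7-dafachronic acid wells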
hgDAF12 agonist: hgDAF-12 agonism, primary luciferase screen; HEK293 GAL4-hgDAF12 UAS-luciferase reporter, agonist luminescence; normalized to butyrate control; activation, % at 6.8 µM; AID 687014; hit rate 1.8% among 370,000;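 active = activation above a cutoff set at the mean of all screened compounds plus 3 SD, cut at about 10% in these data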;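 also: 0% = DMSO wells and 100% = sodium butyrate wells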
DAX1 conf: confirmation of human DAX1 (NR0B1) inhibitors. HEK293T StAR-promoter luciferase reporter, SF-1/DAX-1 repression. shares compounds with DAX1 inh-2. inhibition, % at 6.8 µM. hit rate 87% among 2,400. AID 652134;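 active = inhibition above the average of every tested compound plus 3 SD, cut at about 3.8% in these data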;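 also: 0% = DAX-1 cells with DMSO and 100% = no DAX-1 control cells with DMSO; active compounds raise luminescence by relieving repression of the StAR reporter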
SF1 mutant ctr: nonselective inhibitor or artifact in SF-1 mutant DAX1 counter-screen. hit rate 78% among 2,400. AID 652136. shares compounds with DAX1 inh-2. HEK293 StAR-luciferase, SF-1 AF2 mutant, luminescence. inhibition, % at 6.8 µM;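 active = inhibition above the mean of all tested compounds plus 3 SD, cut at about 3% in these data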;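 also: 0% = DAX-1 transfected cells with DMSO and 100% = cells without DAX-1 with DMSO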
SMARCA2 act conf: SMARCA2 activation, confirmation screen; shares compounds with SMARCA2 activ; MG213 cells, MMTV-luciferase with dexamethasone, luminescence, overnight; MG213 cells expressing E1A, Rb sequestered; DMSO wells 0%, reference activator 100%; activation, % at 9.1 µM; hit rate 30% among 3,500; AID 652260;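 active = activation above its plate's cutoff, the mean activation of tested wells plus 3 SD, cut at about 7.9% in these data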
GAL4-VP16 Luc: GAL4-VP16 reporter activation counter-screen. shares compounds with SMARCA2 activ. HEK293 GAL4-VP16 pG5luc reporter, luciferase luminescence; scaled: DMSO wells 0%, SAHA wells 100%. activation, % at 9.1 µM. hit rate 41% among 3,500. AID 686939;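 active = activation above the solvent-only control well mean plus 3 SD, averaged across control plates, cut at about 5.2% in these data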
LXR ag: LXR-beta agonism as hcDAF-12 counter-screen; HEK293 Gal4-LXR tk-luc reporter, luminescence, 24 h; normalized: DMSO 0%, positive control 100%; activation, % at 6.8 µM; shares compounds with hcDAF-12 act; 3,400 tested, under 10 active; AID 743027;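 active = mean percent activation of the reporter above a cutoff set as the average over tested compounds plus their standard deviation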
hcDAF12 ag: confirmation of H. contortus DAF-12 agonists. activation, % at 6.8 µM. hit rate 61% among 3,400. HEK293 hcDAF-12 lit1-tk-luc reporter, luminescence; % of Δ7-dafachronic acid response. shares compounds with hcDAF-12 act;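 active = mean activation across triplicate tests above the threshold derived from the earlier primary screen, cut at about 5.5% in these data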;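 also: 0% = DMSO only wells and 100% = 3 µM Δ7-dafachronic acid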
The depositor's hits bear a star; . = no result shown. Only some compounds are listed: those with a hit (about 4.8% of all), similar ones and a draw of the others.

SMILES	DAX1 inh-1	hcDAF-12 act	SMARCA2 activ	DAX1 inh-2	ssDAF-12 act	hgDAF12 agonist	DAX1 conf	SF1 mutant ctr	LXR ag	hcDAF12 ag	others
CC1(c2nnnn2-c2ccc3c(c2)OCCO3)CCC(=O)N1CCCn1ccnc1 (configuration not stated)	.	-0.9	-5.5	1.5	-0.8	1.1	.	.	.	.
Cn1c(O)c(C=Nc2ccc(Br)cc2)sc1=O	-1.0	2.1	7.0	2.6	-0.9	4.5	.	.	.	.
O=C1Cc2c([nH]c3ccc(Br)cc23)-c2ccccc2N1	3.5	10.7*	9.2*	7.5*	0.1	11.4*	6.4*	-5.6	1.6	8.5*	SMARCA2 act conf=19.0*;GAL4-VP16 Luc=1.6
O=C(Nc1ccc2c(c1)OCCO2)c1ccccc1Cl	1.9	7.2*	0.9	9.0*	0.0	11.7*	16.0*	9.4*	1.5	8.1*
O=C1c2ccccc2C(Nc2ccc(F)c(Cl)c2)N1c1ccccn1 (configuration not stated)	-0.8	1.4	1.1	0.7	-1.0	2.5	.	.	.	.
O=c1c(Br)c(N2CCCCC2)cnn1-c1ccccc1	4.5*	3.4	8.7*	4.6*	-0.6	13.2*	10.5*	8.3*	.	.	SMARCA2 act conf=9.8*;GAL4-VP16 Luc=9.0*
O=C(Nc1ccccn1)c1sc2cccc(F)c2c1Cl	2.8	14.3*	3.2	8.4*	1.1*	18.7*	8.5*	2.7	1.8	17.9*
COC(=O)Cn1c(C)c(/C=C/c2cc[n+](C)cc2)c2ccccc21	1.1	0.2	-0.8	0.4	-1.7	-2.7	.	.	.	.
Cn1c(=NC(=O)COc2ccccc2)sc2ccccc21	4.7*	7.9*	6.3	4.7*	0.1	12.5*	7.5*	5.1*	0.4	3.1
CN(C)CCNC(=S)Nc1ccc(-c2nc3ccccc3[nH]2)cc1	3.4	4.4	8.3*	5.0*	-0.1	12.8*	12.3*	8.7*	.	.	SMARCA2 act conf=16.3*;GAL4-VP16 Luc=5.9*
O=C(NC1CCCC1)C(c1ccc(Cl)cc1)N1CCOCC1 (configuration not stated)	2.6	-1.8	1.2	0.6	-1.0	-0.4	.	.	.	.
O=c1cc(-c2ccccc2Cl)oc2cc(O)cc(O)c12	1.3	0.4	3.9	0.3	-1.0	2.1	.	.	.	.
COc1cccc(-n2ccnc2SCC(=O)N2CCc3ccccc32)c1	0.3	-0.2	0.0	-0.5	-1.5	-2.1	.	.	.	.
COc1ccc(S(=O)(=O)NCc2cccnc2)cc1Br	-4.1	-3.9	-3.6	-1.3	-1.9	-8.1	.	.	.	.
Cc1cc(=O)oc2cc(OCC(=O)OCC(=O)NC(C)C)ccc12	-0.5	-0.9	-2.1	-1.0	-1.7	4.9	.	.	.	.
O=c1cc(-c2ccccc2F)oc2ccccc12	0.2	0.8	12.9*	2.1	-0.7	11.1*	.	.	.	.	SMARCA2 act conf=6.5;GAL4-VP16 Luc=7.7*
O=c1cc(-c2ccccc2)oc2cc(O)c(O)c(O)c12	1.9	3.5	8.3*	5.5*	-1.4	10.4	9.6*	5.1*	.	.	SMARCA2 act conf=9.4*;GAL4-VP16 Luc=12.6*
